Assay [1] can be described thus: P-glycoprotein substrates identified in KB-8-5-11 adenocarcinoma cell line, qHTS therapeutic library screen (AID 1346987). Also: nearly all actives have a fitted effect of over 65% in size. Also: potency is read from the fitted curve at half-maximal effect. A digest of the protocol: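 Luminescence from CellTiter-Glo, read 5 min after addition, quantified survival of KB-8-5-11 (P-gp-overexpressing) cells exposed to compounds for 72 h. AC50 was derived from concentration-response curves.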
Assay [2] can be described thus: NS1 protein of Zika virus - qHTS assay to identify small molecule inhibitors in human HEK 293 cells (AID 1347053). Also: series mostly up to about 46 µM; nearly all actives have a fitted effect of over 55% in size. The method, boiled down:
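In this cell-based screen, HEK 293 cultures received compound for one hour before Zika MR766 at MOI = 0.5. NS1 was quantified 24 hours later by TR-FRET, normalized to virus-free wells and infected wells.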
(Quantitative high-throughput screening tests each substance at several concentrations.)

Assay [3] in a line: qHTS of pediatric cancer cell lines to identify multiple opportunities for drug repurposing: Primary screen for TC32 cells (AID 1347089). Also: nearly all actives have a fitted effect of over 60% in size. Also: potency is read from the fitted curve at half-maximal effect. The method, boiled down: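 Luminescent CellTiter-Glo read-out of metabolically active TC32 cells after 48 h compound exposure. Primary: MIPE 11-point, 0.78 nM–46 µM; NPC 8-point, 0.59 nM–46 µM. Confirmatory: 11-point dilutions.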
Assay [4] in a line: qHTS of pediatric cancer cell lines to identify multiple opportunities for drug repurposing: Primary screen for DAOY cells (AID 1347090). Also: nearly all actives have a fitted effect of over 55% in size. Also: potency is read from the fitted curve at half-maximal effect. A digest of the protocol:
(§1)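 Eight- or eleven-point concentration series, 48 h treatment at 37 degrees C in growth media; readout CellTiter-Glo luminescence. Potency and efficacy were taken from the concentration-response curves.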

Assay [5] in a line: qHTS of pediatric cancer cell lines to identify multiple opportunities for drug repurposing: Primary screen for SJ-GBM2 cells (AID 1347091). Also: potency is read from the fitted curve at half-maximal effect. A digest of the protocol: as §1
The nature of assay [6]: qHTS of pediatric cancer cell lines to identify multiple opportunities for drug repurposing: Primary screen for Saos-2 cells (AID 1347097). Also: potency is read from the fitted curve at half-maximal effect; nearly all actives have a fitted effect of over 40% in size. A digest of the protocol:
(§2)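 500-1,000 cells/well; 5 h pre-incubation 37 °C/5% CO2; compound pinned; 48 h; CellTiter-Glo, 15 min RT; luminescence. MIPE 11-pt from 0.78 nM, NPC 8-pt from 0.59 nM final. Bortezomib 2.3 µM final as positive control.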

Assay [7] is described as follows: qHTS of pediatric cancer cell lines to identify multiple opportunities for drug repurposing: Primary screen for SK-N-SH cells (AID 1347098). Also: nearly all actives have a fitted effect of over 65% in size. Also: potency is read from the fitted curve at half-maximal effect. The method, boiled down: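 Cells (500-1,000/well) rested 5 h, then received compounds for 48 h; metabolically active cells were measured by CellTiter-Glo luminescence. Final concentrations spanned up to 46 µM (MIPE, 11-point) or 0.59 nM-46 µM (NPC, 8-point) in primary screens, 11-point in follow-ups.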

A short description of assay [8]: Natriuretic polypeptide receptor (hNpr1) antagonism - Pilot counterscreen GloSensor control cell line (AID 1347045; calls by dose curve; also: series mostly up to about 38 µM). The method, boiled down: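 Cells were first seeded and incubated overnight at 37C, then loaded with 2% GloSensor substrate for 2 h. Compounds were added for 30 min at room temperature, followed by a baseline read, 50 uM SNP and a final read after 20 min.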
(In general: The purpose of a counterscreen is to sort out artefacts and off-target activity.)

For assay [9], the target named is Atrial natriuretic peptide receptor 1 (Homo sapiens) (UniProt P16066). Description: Natriuretic polypeptide receptor (hNpr1) antagonism - Pilot screen (AID 1347049; calls by dose curve;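 also: HEK293 cells with hNpr1 and GloSensor cGMP luciferase stimulated by 0.1 nM hNppA; agonist-evoked cGMP luminescence read 20 min after hNppA addition; series mostly up to about 58 µM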). A digest of the protocol:
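Cells expressing receptor plus cGMP biosensor are seeded and incubated overnight at 37C, then loaded with GloSensor reagent (2% final) at room temperature for 2 h. Library compounds go on for 30 min. A pre-read precedes agonist (hNppA, 0.1 nM final) and a 20-min readout.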

The target of assay [10] is Atrial natriuretic peptide receptor 2 (Homo sapiens) (UniProt P20594). Put plainly: Natriuretic polypeptide receptor (hNpr2) antagonism - Pilot subtype selectivity assay (AID 1347050; calls by dose curve). The method, boiled down:
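Read-out: GloSensor luminescence (CCD imager), baseline vs post-stimulation. HEK293 cells expressing hNpr2; compounds pre-incubated 30-50 min at ambient temperature; hNppC 1 nM final, 20 min.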

Assay [11] has as its target T1, Tyrosine-protein phosphatase non-receptor type substrate 1 (Homo sapiens) + Leukocyte surface antigen CD47 (Homo sapiens) (UniProt P78324+Q08722). Put plainly: CD47-SIRPalpha protein protein interaction - LANCE assay qHTS validation (AID 1347057; active = well fitted curve in the direction sought with a large enough effect in the signal ratio, with a control signal flat, not every such curve was filed as active; the % refers to the signal ratio; also: series mostly up to about 38 µM). The method, boiled down: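 Inhibition of soluble CD47/SIRPalpha ectodomain association by titrated compounds, measured as 665/615 nm time-resolved FRET ratio after sequential 30 min room-temperature incubations.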
(In general: In TR-FRET formats the signal depends on donor and acceptor labels being close together.)

The target of assay [12] is T1, Tyrosine-protein phosphatase non-receptor type substrate 1 (Homo sapiens) + Leukocyte surface antigen CD47 (Homo sapiens). Put plainly: CD47-SIRPalpha protein protein interaction - HTRF assay qHTS validation (AID 1347058; active = well fitted curve in the direction sought with a large enough effect in the signal ratio, not every such curve was filed as active; the % refers to the signal ratio; also: series mostly up to about 38 µM). The method, boiled down:
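Soluble extracellular domains (6His-CD47, Avi-tag-biotinylated SIRPalpha) in PBS pH 7.4 with 0.05% IGEPAL CA-630. Compounds were preincubated 30 min at RT with CD47 and anti-His-Eu, then SIRPalpha and SAV-XL665 were added. TR-FRET 665/615 ratio.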

Assay [13] shares this target. Put plainly: CD47-SIRPalpha protein protein interaction - Alpha assay qHTS validation (AID 1347059).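 Also: bead proximity luminescence from CD47 binding SIRPalpha after compound preincubation with SIRPalpha.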 A digest of the protocol:
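In PBS (pH 7.4) with 0.05% IGEPAL CA-630, compound is preincubated with biotin-Avi-SIRPalpha ectodomain before His-CD47 ectodomain and affinity beads are added. Light-protected room-temperature incubations; AlphaScreen readout.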

Assay [14] has as its target Parathyroid hormone/parathyroid hormone-related peptide receptor (Homo sapiens) (UniProt Q03431). Description: qHTS for PTHR1 Agonists: Optimization Screen against the NCGC LOPAC library (AID 1347079).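 Also: GloSensor cAMP luminescence in HEK-293 GP2 cells expressing human PTHR1 with IBMX.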 A digest of the protocol:
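HEK-293 GP2 cells, PTHR1 + GloSensor cAMP; 3000 cells/well, o/n. Luciferin + IBMX 0.5mM each (stock), 1 hr 37C. Cpd titration, 1 hr 37C. Lum after 15 min RT. Ctrl M-PTH(1-15) top 10uM.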

The nature of assay [15]: qHTS of pediatric cancer cell lines to identify multiple opportunities for drug repurposing: Primary screen for SK-N-MC cells (AID 1347093). Also: potency is read from the fitted curve at half-maximal effect. A digest of the protocol: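 Metabolically active cells were quantified by ATP-dependent luminescence (CellTiter-Glo, 15 min at room temperature) following 48 h treatment. Cells had been plated at 500-1,000 per well and settled for 5 h beforehand.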

A short description of assay [16]: qHTS of pediatric cancer cell lines to identify multiple opportunities for drug repurposing: Primary screen for BT-37 cells (AID 1347094). Also: potency is read from the fitted curve at half-maximal effect. A digest of the protocol:
as §2

Assay [17] can be described thus: qHTS of pediatric cancer cell lines to identify multiple opportunities for drug repurposing: Primary screen for NB-EBc1 cells (AID 1347095). Also: potency is read from the fitted curve at half-maximal effect. The method, boiled down:
as §2

The nature of assay [18]: qHTS of pediatric cancer cell lines to identify multiple opportunities for drug repurposing: Primary screen for U-2 OS cells (AID 1347096). Also: nearly all actives have a fitted effect of over 50% in size. The method, boiled down:
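Cells (500-1,000/well) in growth media were settled 5 h at 37 degrees C, then given compounds for 48 h. Viability was read as CellTiter-Glo luminescence. Primary runs used MIPE at 11 points (0.78 nM-46 µM) and NPC at 8 points (0.59 nM-46 µM); follow-ups used 11 points.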

Assay [19] can be described thus: qHTS of pediatric cancer cell lines to identify multiple opportunities for drug repurposing: Primary screen for NB1643 cells (AID 1347099). Also: nearly all actives have a fitted effect of over 50% in size. Also: potency is read from the fitted curve at half-maximal effect. A digest of the protocol: as §2
Assay [20] is described as follows: qHTS of pediatric cancer cell lines to identify multiple opportunities for drug repurposing: Primary screen for A673 cells (AID 1347092). Also: nearly all actives have a fitted effect of over 45% in size. Also: potency is read from the fitted curve at half-maximal effect. A digest of the protocol: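 A673 cells (500-1,000 cells/well in growth media) were pre-incubated 5 h at 37 degrees C, then exposed to compounds for 48 h. Viability was read as CellTiter-Glo luminescence; concentration-response curves came directly from the primary screen.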

A number with no mark means an inactive call. Records with an inconclusive call do not appear. Activity calls are given as the source filed them. Unless noted, calls follow the shape of the dose curve; as a rule, active = well fitted curve in the direction sought with a large enough effect; inconclusive = small, poorly fitted or top-dose-only effect, or another doubt; inactive = no such curve, though single readings can be large; an effect the other way counts as inactive or inconclusive.

Atrial natriuretic peptide receptor 2 (Homo sapiens), sequence (P20594 whole entry, looked up): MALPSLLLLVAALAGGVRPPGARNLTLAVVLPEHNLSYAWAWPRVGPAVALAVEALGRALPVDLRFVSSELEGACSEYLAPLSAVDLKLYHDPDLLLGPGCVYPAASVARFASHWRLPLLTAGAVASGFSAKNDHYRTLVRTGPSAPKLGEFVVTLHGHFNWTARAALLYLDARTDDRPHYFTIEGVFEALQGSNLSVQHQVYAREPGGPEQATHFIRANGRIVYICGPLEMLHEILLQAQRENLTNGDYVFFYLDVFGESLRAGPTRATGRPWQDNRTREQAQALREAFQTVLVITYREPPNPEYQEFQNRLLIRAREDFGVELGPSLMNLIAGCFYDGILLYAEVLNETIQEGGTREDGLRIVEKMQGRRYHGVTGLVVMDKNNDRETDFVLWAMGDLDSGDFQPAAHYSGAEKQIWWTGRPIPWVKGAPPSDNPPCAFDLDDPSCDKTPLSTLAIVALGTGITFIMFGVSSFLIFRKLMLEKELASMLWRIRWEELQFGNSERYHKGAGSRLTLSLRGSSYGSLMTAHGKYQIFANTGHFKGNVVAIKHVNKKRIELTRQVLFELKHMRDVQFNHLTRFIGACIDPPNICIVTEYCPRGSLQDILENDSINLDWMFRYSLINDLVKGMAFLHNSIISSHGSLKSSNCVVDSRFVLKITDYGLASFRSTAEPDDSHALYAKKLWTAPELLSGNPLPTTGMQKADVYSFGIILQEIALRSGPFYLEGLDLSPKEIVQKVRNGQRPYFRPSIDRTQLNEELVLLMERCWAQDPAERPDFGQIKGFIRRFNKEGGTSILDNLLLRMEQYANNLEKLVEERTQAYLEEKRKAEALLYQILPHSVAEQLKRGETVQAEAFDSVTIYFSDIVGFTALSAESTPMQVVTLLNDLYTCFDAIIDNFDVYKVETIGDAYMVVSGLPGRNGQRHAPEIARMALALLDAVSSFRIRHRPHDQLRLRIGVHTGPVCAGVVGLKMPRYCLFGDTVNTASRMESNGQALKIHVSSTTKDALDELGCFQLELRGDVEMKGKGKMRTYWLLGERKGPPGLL
Parathyroid hormone/parathyroid hormone-related peptide receptor (Homo sapiens), sequence (Q03431 whole entry, looked up): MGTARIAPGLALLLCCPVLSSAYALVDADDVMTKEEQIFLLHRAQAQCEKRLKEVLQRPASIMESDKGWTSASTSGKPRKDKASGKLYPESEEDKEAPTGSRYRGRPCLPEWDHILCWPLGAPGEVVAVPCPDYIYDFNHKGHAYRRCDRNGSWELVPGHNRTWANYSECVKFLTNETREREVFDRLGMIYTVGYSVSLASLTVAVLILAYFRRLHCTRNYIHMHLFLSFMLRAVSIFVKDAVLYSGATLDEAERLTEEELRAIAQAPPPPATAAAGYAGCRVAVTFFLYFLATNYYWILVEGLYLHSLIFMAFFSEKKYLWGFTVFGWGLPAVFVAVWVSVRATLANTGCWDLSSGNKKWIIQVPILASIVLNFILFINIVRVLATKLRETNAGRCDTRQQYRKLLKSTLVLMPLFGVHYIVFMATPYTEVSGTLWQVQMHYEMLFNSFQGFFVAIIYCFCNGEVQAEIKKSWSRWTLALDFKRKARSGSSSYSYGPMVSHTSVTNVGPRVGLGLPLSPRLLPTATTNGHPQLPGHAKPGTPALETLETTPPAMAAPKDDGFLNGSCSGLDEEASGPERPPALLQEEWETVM
T1 sequence (P78324 whole entry, looked up, the tested form may be a part): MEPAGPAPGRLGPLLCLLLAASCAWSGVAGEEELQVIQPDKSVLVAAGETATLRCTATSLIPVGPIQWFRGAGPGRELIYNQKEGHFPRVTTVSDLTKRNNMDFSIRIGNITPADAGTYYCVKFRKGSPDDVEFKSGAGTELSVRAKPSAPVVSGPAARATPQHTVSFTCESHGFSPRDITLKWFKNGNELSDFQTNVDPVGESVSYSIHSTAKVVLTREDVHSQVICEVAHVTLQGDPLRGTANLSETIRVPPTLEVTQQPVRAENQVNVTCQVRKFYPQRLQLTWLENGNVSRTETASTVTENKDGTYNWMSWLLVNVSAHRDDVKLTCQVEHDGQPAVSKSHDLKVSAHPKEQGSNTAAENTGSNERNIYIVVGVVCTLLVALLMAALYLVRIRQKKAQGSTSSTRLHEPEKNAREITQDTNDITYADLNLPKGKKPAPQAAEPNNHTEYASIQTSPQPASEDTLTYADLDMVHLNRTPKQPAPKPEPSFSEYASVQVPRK
T1 sequence (Q08722 whole entry, looked up, the tested form may be a part): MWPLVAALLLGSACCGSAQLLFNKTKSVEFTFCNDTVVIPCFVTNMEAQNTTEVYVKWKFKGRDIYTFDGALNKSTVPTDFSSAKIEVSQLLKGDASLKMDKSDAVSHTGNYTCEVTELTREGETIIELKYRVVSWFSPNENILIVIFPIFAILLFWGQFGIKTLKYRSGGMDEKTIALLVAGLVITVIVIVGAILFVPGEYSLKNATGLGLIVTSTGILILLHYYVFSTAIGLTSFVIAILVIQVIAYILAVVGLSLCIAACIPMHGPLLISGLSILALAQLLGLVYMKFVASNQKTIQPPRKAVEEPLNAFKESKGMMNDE
Atrial natriuretic peptide receptor 1 (Homo sapiens), sequence (P16066 whole entry, looked up): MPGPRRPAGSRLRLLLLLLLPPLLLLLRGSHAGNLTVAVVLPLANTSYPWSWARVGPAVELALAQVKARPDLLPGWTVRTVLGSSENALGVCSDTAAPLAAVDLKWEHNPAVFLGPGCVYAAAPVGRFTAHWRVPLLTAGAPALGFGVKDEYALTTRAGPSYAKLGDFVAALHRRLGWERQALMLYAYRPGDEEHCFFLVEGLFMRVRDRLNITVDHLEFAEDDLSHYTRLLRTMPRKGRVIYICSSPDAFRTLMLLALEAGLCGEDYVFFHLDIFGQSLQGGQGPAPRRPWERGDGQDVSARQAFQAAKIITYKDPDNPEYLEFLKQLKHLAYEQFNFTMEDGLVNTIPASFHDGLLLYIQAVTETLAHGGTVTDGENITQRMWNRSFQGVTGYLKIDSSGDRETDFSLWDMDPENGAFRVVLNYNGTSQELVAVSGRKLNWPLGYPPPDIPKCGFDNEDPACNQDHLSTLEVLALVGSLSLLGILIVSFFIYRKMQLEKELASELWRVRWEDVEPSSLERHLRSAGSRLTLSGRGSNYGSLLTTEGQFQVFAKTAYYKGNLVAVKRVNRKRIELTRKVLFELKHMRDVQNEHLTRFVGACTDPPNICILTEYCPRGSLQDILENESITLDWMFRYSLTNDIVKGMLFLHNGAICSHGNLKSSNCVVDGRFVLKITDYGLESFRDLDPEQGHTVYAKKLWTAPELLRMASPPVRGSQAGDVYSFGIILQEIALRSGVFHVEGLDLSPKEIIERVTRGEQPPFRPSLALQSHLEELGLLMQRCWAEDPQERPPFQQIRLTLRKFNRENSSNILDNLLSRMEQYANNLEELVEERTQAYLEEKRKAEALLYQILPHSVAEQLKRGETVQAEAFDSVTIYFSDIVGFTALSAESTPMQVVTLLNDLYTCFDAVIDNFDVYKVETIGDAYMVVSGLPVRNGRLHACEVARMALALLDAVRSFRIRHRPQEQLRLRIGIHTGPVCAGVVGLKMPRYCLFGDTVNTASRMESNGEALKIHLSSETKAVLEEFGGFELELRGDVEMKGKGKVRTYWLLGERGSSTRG

With `COc1cc(NC(C)CCCN)c2ncccc2c1` (centres undefined), the Potency entry in [1], in assay [2], in [4] and in [5] was “inactive” throughout. The results for the Potency in assay [3], in [6] and in assay [7] were 16700 nM (active), 23700 nM (active) and 17200 nM (active), respectively.

In the case of `CN1[C@@H](CC(=O)c2ccccc2)CCC[C@H]1C[C@H](O)c1ccccc1`, the Potency entry in assay [8], in assay [9], in [10], in assay [2], in assay [11] and in assay [13] was “inactive” throughout. In assay [14], the Potency entry was “inactive”. In addition, the outcome in [12] was inactive.

Consider `COc1cc(C(O)CO)ccc1OS(=O)(=O)O` (centres undefined), for which the Potency result in [8], in assay [9], in [10], in [2], in [11] and in assay [13] was “inactive” each time. Besides, the Potency entry in assay [14] is “inactive”. Also, in assay [12], the result was inactive.

Consider `O=C(O)CC[C@@H](C(=O)O)N1C(=O)c2ccccc2C1=O`, for which the Potency result in assay [8], in [9], in assay [10], in assay [2], in [11] and in assay [13] was “inactive” each time. In assay [14], the Potency result was “inactive”. Moreover, the outcome in [12] was inactive.

Consider `O=C(O)c1cc(O)c(O)c(O)c1`, for which the Potency result in assay [1], in assay [2], in [3], in [4], in [5] and in assay [15] was “inactive” throughout. The Potency entry in assay [16], in assay [17], in assay [18], in [7] and in assay [19] was “inactive” each time.

`CNc1ncnc2c1ncn2[C@@H]1O[C@H](CO)[C@@H](O)[C@H]1O`: the Potency entry in [8], in assay [9], in [10], in [2], in [11] and in assay [13] was “inactive” throughout. For the same compound, the Potency entry in assay [14] was “inactive”. For the same compound, the outcome in assay [12] was inactive.

Regarding `NC(=O)C1=CN(C2OC(COP(=O)(O)OP(=O)(O)OC[C@H]3O[C@@H](n4cnc5c(N)ncnc54)[C@H](OP(=O)(O)O)[C@@H]3O)C(O)C2O)C=CC1` (some centres undefined), the Potency entry in [8], in [9], in assay [10], in assay [2], in assay [11] and in assay [13] was “inactive” throughout. For the same compound, the Potency result in assay [14] was “inactive”. Further, the outcome in assay [12] was inactive.

In the case of `CCN(CC)CCCCNc1ncc2cc(-c3c(Cl)cccc3Cl)c(NC(=O)NC(C)(C)C)nc2n1`, the Potency in assay [1] is 16400 nM (active). Further, the Potency entry in assay [11] and in assay [13] was “inactive” throughout.

`CN(C)C(N)=NCCC[C@H](N)C(=O)O`: the Potency entry in assay [8], in [9], in [10], in assay [2], in [11] and in assay [13] was “inactive” each time. Further, the Potency entry in assay [14] is “inactive”. Moreover, the result in [12] was inactive.

Regarding `Nc1ccc(O)c([N+](=O)[O-])c1`, the Potency entry in assay [1], in [2], in assay [4], in assay [5], in assay [20] and in assay [16] was “inactive” each time. The Potency result in assay [17], in assay [18] and in assay [19] was “inactive” in each case.

For `COc1cccc2c1C(=O)c1c(O)c3c(c(O)c1C2=O)C[C@@](O)(C(=O)CO)C[C@@H]3O[C@H]1C[C@H](N)[C@H](O[C@@H]2CCCCO2)[C@H](C)O1`, the Potency entry in assay [1] was “inactive”. For the same compound, the Potency is 470 nM (active) in assay [3]; 1680 nM (active) in assay [4]; 1330 nM (active) in assay [5]; 1060 nM (active) in assay [20]; 211 nM (active) in [15]; 246 nM (active) in assay [16]. Moreover, the Potency was 75 nM (active) in [17], 2660 nM (active) in assay [6], 97 nM (active) in [7] and 596 nM (active) in assay [19].

The values above are taken from PubChem BioAssay (NCATS).
